Screens (PubChem BioAssay)
Compounds with a hit are over-represented: about 27% of the library has one in this group of screens.
CYP2C19 act: activators of human cytochrome P450 2C19 | 96,000 tested, under 10 active | activation factor at 5 µM | P33261 | AID 1025 | recombinant CYP2C19, luciferin-H EGE luminescence; stronger effect = higher value; 0 = fully inhibited enzyme, 1 = untreated enzyme;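 active = activation factor of at least 2 at 5 µM in the primary screen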;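 also: 0 = wells with 2.5 mM tranylcypromine and 1 = vehicle-only wells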
CYP2C9 activ: CYP2C9 (human) activation; recombinant CYP2C9, luciferin-H conversion, luminescence; stronger effect = higher value; factor 1 = untreated enzyme, 0 = blocked; 1.4% of 96,000 active; P11712; activation factor at 5 µM; AID 1024;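 active = activation factor of 2 or more for CYP2C9 at a 5 µM dose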;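 also: 0 = sulfaphenazole-blocked wells and 1 = vehicle-only wells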
CYP2C9 inh: human CYP2C9 inhibition. CYP2C9 Supersomes, luciferin-H conversion, luminescence. inhibition, % at 5 µM. 20% of 96,000 active. AID 777;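 active = blocking of liver enzyme CYP2C9 beyond about 50% at 5 µM, limit read from the data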
CYP2C19 inhib: blocks human cytochrome P450 2C19; AID 778; P33261; CYP2C19 Supersomes, luciferin-H EGE luminescence, 30 min; inhibition, % at 5 µM; 21% of 96,000 active;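 active = CYP2C19 inhibition above a set limit at 5 µM in the primary screen, cut at about 50% in these data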;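 also: plate controls were negative control wells for no effect and 2.5 mM tranylcypromine positive control for full effect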
Cav3 T inh: blocks human Cav3.2 T-type calcium channel | O95180 | B-score at 10 µM | Cav3.2-expressing cells, Fluo-4 calcium fluorescence FDSS; stronger effect = lower value | AID 449739 | 4% of 100,000 active;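 active = single-dose well whose peak fluorescence ratio is a statistical outlier from its plate by either plate-standardised score or position-corrected B-score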
Target sequence (O95180 whole entry, looked up): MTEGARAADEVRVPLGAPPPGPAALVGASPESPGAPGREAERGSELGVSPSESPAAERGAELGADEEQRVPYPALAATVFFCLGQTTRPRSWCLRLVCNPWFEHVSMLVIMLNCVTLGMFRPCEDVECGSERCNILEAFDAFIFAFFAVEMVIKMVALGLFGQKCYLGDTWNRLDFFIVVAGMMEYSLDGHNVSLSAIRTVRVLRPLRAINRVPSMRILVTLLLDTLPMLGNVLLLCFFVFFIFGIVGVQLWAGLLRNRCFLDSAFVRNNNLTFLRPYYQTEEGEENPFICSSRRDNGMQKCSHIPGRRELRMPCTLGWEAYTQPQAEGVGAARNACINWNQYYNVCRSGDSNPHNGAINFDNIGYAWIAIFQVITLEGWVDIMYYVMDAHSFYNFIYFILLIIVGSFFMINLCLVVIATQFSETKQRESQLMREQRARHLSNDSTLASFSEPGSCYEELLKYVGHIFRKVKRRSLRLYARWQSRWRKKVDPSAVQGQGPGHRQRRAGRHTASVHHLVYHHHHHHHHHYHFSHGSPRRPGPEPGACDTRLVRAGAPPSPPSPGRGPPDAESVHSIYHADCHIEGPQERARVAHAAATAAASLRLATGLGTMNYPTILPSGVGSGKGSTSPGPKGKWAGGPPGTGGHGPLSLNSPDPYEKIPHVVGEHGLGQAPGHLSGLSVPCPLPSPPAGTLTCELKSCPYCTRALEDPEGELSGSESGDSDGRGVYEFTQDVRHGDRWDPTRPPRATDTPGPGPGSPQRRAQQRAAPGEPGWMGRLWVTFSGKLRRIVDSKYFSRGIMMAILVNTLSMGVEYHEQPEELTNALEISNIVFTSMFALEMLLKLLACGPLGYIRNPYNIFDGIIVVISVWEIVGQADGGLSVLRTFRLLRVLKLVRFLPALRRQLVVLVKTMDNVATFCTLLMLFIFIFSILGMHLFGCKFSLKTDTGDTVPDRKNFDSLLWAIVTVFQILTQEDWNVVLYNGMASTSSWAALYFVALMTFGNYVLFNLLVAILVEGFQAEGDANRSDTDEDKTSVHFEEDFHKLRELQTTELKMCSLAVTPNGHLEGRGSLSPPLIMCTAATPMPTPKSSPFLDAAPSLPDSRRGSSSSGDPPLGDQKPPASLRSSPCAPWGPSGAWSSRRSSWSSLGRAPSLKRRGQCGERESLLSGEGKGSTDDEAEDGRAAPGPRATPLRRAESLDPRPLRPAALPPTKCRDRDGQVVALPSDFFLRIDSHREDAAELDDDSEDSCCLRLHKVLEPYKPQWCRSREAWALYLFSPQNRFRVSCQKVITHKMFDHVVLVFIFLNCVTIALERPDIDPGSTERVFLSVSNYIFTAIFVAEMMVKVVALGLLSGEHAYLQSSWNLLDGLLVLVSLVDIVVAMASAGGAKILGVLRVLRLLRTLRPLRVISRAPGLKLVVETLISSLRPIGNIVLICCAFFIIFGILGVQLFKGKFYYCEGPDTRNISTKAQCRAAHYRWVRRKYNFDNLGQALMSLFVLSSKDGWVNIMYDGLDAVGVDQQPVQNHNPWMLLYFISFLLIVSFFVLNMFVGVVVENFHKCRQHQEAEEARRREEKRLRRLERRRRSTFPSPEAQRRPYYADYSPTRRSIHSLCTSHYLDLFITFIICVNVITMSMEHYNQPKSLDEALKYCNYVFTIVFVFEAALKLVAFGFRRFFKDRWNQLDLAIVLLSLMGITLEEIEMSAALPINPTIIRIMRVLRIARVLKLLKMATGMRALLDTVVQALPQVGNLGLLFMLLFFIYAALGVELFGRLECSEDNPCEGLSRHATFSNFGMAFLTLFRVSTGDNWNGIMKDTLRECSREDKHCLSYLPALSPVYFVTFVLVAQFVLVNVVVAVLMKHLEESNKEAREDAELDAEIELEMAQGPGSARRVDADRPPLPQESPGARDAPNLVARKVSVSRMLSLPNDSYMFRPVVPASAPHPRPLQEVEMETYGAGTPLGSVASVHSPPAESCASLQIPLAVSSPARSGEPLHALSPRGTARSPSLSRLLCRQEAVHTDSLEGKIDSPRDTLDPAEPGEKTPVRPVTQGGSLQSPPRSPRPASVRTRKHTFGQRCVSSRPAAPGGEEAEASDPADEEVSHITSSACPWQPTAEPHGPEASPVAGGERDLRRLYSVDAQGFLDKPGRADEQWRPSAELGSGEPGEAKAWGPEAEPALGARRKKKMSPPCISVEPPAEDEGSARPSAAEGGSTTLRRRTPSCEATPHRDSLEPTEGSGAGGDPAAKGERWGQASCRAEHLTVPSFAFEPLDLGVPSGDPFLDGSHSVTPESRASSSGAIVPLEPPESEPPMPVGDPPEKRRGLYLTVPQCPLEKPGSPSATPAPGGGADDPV
* hit, by the source's call; nt = no result given.

SMILES | CYP2C19 act | CYP2C9 activ | CYP2C9 inh | CYP2C19 inhib | Cav3 T inh
Cc1ccccc1S(=O)(=O)Cc1ccc(C(=O)NCc2cccnc2)o1 | 0 | 0.3 | 67* | 98* | 1.1
CC(C)Nc1nc2n(c(=O)n1)CCN2C(C)C | 1.2 | 1.3 | -28 | -22 | 0.82
N#CC1=C(N)Oc2cc3ccccc3cc2C1c1cccnc1 (centres undefined) | 0.3 | 0.2 | 82* | 66* | 0.68
O=C1c2ccccc2S(=O)(=O)N1CC(O)Cn1ccc2ccccc21 (centres undefined) | 0 | 0.3 | 71* | 97* | -0.96
CCNC(=O)COc1ccc(S(=O)(=O)Nc2ccccc2)cc1 | 0.6 | 0.4 | 62* | 39 | 0.71
Cn1cc(SCC(=O)Nc2nc3ccccc3s2)c2ccccc21 | 1.2 | 1.3 | -29 | -20 | 0.14
Cc1ccc(S(=O)(=O)/N=C(/Nc2nc(C)cc(C)n2)N2CCOCC2)cc1 | 1 | 1 | 4 | -4 | -0.011
Cc1cc(NC(=O)c2cc(-c3ccc(C)s3)nc3ccccc23)no1 | 0.3 | 0.1 | 86* | 67* | 0.041
Cc1cc(Cl)ccc1OCC(=O)NCCCN1CCOCC1 | 0.6 | 1 | -1 | 42 | -0.051
Cn1nc(C(=O)Nc2c(-c3ccccc3)nc3sccn23)c2ccccc2c1=O | 1.1 | 1.1 | -11 | -11 | -0.02
O=C1CN(C(=O)c2ccc(Br)o2)C(c2ccccc2)c2cc(Cl)ccc2N1 (centres undefined) | 0.1 | 0 | 100* | 86* | -4.5*
Cc1c(Cl)ccc2c1NC(=O)[C@]21N[C@@H](CCC(N)=O)[C@H]2C(=O)N(c3ccc(F)cc3)C(=O)[C@H]21 | 0.7 | 0.7 | 29 | 27 | 0.33
COc1ccc(CC(=O)NC2CC(C)(C)NC(C)(C)C2)cc1 | nt | nt | nt | nt | 0.082
Cc1ccc(CNC(=O)C2CCCN(S(=O)(=O)c3c(C)noc3C)C2)cc1 (centres undefined) | 1.1 | 1 | -4 | -13 | 0.62
O=C(CCn1c(=S)[nH]c2ccccc2c1=O)N1CCOCC1 | 0.9 | 1.1 | -8 | 6 | -0.89
CCCOC(=O)c1ccc(NC(=O)CSC2=Nc3ccccc3C3CC=NN23)cc1 (centres undefined) | 0.5 | 0.2 | 80* | 52* | -3.3
O=C(c1ccc(NS(=O)(=O)c2ccccc2)cc1)N1CCCC1 | 0.2 | 0.1 | 93* | 76* | -0.34
Cc1c(N2C(=O)/C(=C\c3cccc4ccccc34)SC2=S)c(=O)n(-c2ccccc2)n1C | 0.3 | 0.8 | 25 | 71* | 1.2
Fc1ccc(-n2[nH]nnc2=S)cc1N1CCCC1 | 1 | 0.5 | 50* | -2 | -0.078
NCCOc1ccccc1-c1ccccc1 | 0.4 | 0.3 | 66* | 57* | 1.7
COC(=O)c1ccc(C(=S)N2CCOCC2)cc1 | 0.9 | 0.9 | 8 | 13 | nt
Cc1ccnc(SCCn2c(N3CCN(c4ccccc4)CC3)nc3c2c(=O)[nH]c(=O)n3C)n1 | 0.6 | 1.4 | -39 | 44 | nt
COc1ccc(OCCC(=O)N2CCCCC2)cc1 | 0.1 | 0.9 | 14 | 85* | nt
COC(=O)c1cn(NC(=O)C2COc3ccccc3O2)c(=O)c2ccccc12 (centres undefined) | 1.1 | 0.9 | 14 | -14 | -0.19
CCCCn1c(-c2ccccc2)nc2c(=O)n(C)c(=O)[nH]c21 | 1 | 0.3 | 67* | -1 | -1.7
SMILES | CYP2C19 act | CYP2C9 activ | CYP2C9 inh | CYP2C19 inhib | Cav3 T inh
COc1ccc(CCNC(=O)c2ccc(N3CCCC3=O)cc2)cc1OC | 0.9 | 0.9 | 8 | 13 | 0.34
Cc1ccc2nc(N3CCN(Cc4ccc(F)cc4)C3=O)c(C)cc2c1 | 0.7 | 1 | -3 | 26 | -2.8
COc1ccc(CN(CC(=O)NCc2ccco2)C(=O)CCC(=O)Nc2nccs2)cc1 | nt | nt | nt | nt | -1.6
CCOC(=O)CC(=O)CSc1nc2c(cc1C#N)CCCCCC2 | 0.8 | 0.7 | 26 | 21 | 1.9
S=C1NC[C@H](Cc2ccccc2)N1CCc1cccc2ccccc12 | nt | nt | nt | nt | -1.1
Cc1cccc(NC(=S)NNC(=O)c2ccc(Br)o2)c1 | 0.8 | 0.4 | 56* | 23 | -0.67
Cc1cc(C)cc(SCc2noc(C(=O)NC(C)C)c2C(=O)O)c1 | 0.8 | 0.3 | 70* | 16 | 0.025
CC(C)CNS(=O)(=O)c1ccc(CCC(=O)NCc2cccnc2)cc1 | 1 | 0.7 | 32 | 0 | 1.1
CCCN1C/C(=C/c2cccc([N+](=O)[O-])c2)C(=O)/C(=C/c2cccc([N+](=O)[O-])c2)C1 | 0.4 | 0.6 | 44 | 61* | 1.2
Cn1cnc2cc(NS(=O)(=O)c3ccc(Br)cc3)ccc21 | 0.1 | 0.3 | 69* | 93* | nt
Nc1nnc(SCC(=O)NCCOc2ccccc2)s1 | nt | nt | nt | nt | -0.61
O=C(Nc1cccc(Cl)c1)O/N=C\c1ccncc1 | 0.1 | 0.1 | 90* | 89* | 0.32
COc1ccc(N2CCN(S(=O)(=O)c3ccc(Cl)c(C(F)(F)F)c3)CC2)cc1 | 0.8 | 1.3 | -28 | 18 | 0.32
COC(=O)CSc1nc(N)c(C#N)c(C(C)C)c1C#N | 0.4 | 0.5 | 48 | 59* | 0.93
CC(Sc1ncc(C#N)c(N)n1)C(=O)Nc1ccccc1 (centres undefined) | 0.8 | 0.9 | 6 | 24 | -0.68
O=C(c1nn(Cc2ccccc2)c(=O)c2ccccc12)N1CCN(c2ccccn2)CC1 | 0.7 | 0.6 | 44 | 33 | -5.6*
c1ccc(N2CCN(c3nc(-c4ccccn4)nc4ccccc34)CC2)cc1 | 0.7 | 0.4 | 59* | 32 | -3.6
CC(C)Oc1ccc(C2C(C(=O)c3ccco3)=C(O)C(=O)N2Cc2cccnc2)cc1 (centres undefined) | 1 | 0.6 | 45 | -2 | 0.7
CCCn1nnc(NC(=O)c2ccc(F)cc2)n1 | 0.7 | 0.8 | 20 | 26 | 0.69
Cc1ccc2c(c1)-c1cc(C)nn1C(c1ccc3c(c1)OCO3)N2 (centres undefined) | 0 | 0.1 | 89* | 96* | nt
C#CCOCCOCCOCCNc1nc(N2CCN(C(=O)C([C@@H](C)CC)n3cc(C(N)COC(=O)C(F)(F)F)nn3)CC2)nc(N2CCN(C(=O)[C@H](CCCCN)n3cc(C(N)[C@H](C)CC)nn3)CC2)n1 (some centres undefined) | nt | nt | nt | nt | 0.26
CN(C)NC1CCS(=O)(=O)C1 (centres undefined) | 1 | 1.1 | -6 | -4 | 0.49
Cc1cc(Nc2ccccc2)n(C(=O)c2ccccc2)n1 | 1.1 | 0.8 | 24 | -7 | nt
COc1cccc(C(=O)N2CCN(Cc3ccc4c(c3)OCO4)CC2)c1OC | 0.9 | 1.2 | -20 | 9 | -1
Cc1cc(C)cc(-n2nnnc2-c2cn(C)nc2C(F)(F)F)c1 | 0.3 | 0.8 | 20 | 75* | 0.62
CCc1ccc(NC(=O)C(C)Oc2nnc(-c3cccs3)c(-c3cccs3)n2)cc1 (centres undefined) | 1.1 | 0.3 | 68* | -14 | -4.4*
CC1=C(C(=O)OC(C)C)C(c2cccc(F)c2)N2C(=O)C(C)SC2=N1 (centres undefined) | 0.2 | 0.3 | 70* | 81* | -2.3
